What follows are molecules tested against Tyrosine-protein kinase Fer (Homo sapiens) (UniProt P16591). Settings: at 10 µM.
Sequence of Tyrosine-protein kinase Fer (Homo sapiens) (P16591 whole entry, looked up): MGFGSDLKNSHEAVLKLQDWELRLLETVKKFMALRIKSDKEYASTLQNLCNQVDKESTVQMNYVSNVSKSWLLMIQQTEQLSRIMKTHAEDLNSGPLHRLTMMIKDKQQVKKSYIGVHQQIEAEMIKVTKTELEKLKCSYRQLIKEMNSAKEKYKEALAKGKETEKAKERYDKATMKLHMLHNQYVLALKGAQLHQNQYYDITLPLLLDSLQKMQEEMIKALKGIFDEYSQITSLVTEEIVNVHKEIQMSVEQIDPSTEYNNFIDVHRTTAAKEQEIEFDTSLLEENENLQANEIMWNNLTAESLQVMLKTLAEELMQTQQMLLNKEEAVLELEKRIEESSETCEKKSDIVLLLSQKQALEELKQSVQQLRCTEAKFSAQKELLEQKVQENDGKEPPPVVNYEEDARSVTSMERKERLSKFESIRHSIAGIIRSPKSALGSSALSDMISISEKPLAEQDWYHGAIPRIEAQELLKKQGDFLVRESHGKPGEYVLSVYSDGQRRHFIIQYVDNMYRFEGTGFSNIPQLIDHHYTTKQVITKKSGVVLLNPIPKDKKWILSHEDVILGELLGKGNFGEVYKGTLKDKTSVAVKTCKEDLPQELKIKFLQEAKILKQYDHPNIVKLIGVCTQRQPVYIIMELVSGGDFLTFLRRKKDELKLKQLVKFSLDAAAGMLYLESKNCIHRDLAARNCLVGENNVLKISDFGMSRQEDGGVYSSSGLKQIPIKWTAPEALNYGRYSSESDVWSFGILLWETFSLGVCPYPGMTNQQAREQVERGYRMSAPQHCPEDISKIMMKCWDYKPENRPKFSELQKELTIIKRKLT

| Structure (SMILES) | residual activity |
| --- | --- |
| CC(=O)O/N=C1\C(=C2\C(=O)Nc3cc(Br)ccc32)Nc2ccccc21 | 92% |
| Oc1n[nH]c2nnc(-c3c(-c4ccccc4)nn4ccccc34)cc12 | 91% |
| Cn1cnc2cc3c(Nc4cccc(Br)c4)ncnc3cc21 | 93% |
| O=C(O)c1ccc2c3c1cccc3c(=O)n1c3ccccc3nc21 | 5% |
| Nc1nc(Nc2ccc(S(N)(=O)=O)cc2)nn1C(=S)Nc1c(F)cccc1F | 1% |
| CCC(=O)Nc1ccc2ncnc(Nc3cccc(Br)c3)c2c1 | 91% |
| CO[C@H]1C[C@@H]2CC[C@@H](C)[C@@](O)(O2)C(=O)C(=O)N2CCCC[C@H]2C(=O)O[C@H]([C@H](C)C[C@@H]2CC[C@@H](O)[C@H](OC)C2)CC(=O)[C@H](C)/C=C(\C)[C@@H](O)[C@@H](OC)C(=O)[C@H](C)C[C@H](C)/C=C/C=C/C=C/1C | 95% |
| O=C1NC(=O)/C(=C/c2ccc3c(c2)OC(F)(F)O3)S1 | 86% |
| O=C1Nc2ccccc2/C1=C1/Nc2ccccc2/C1=N\OCCC(O)CO (stereo not given) | 35% |
| O=c1c2ccccc2[nH]c(=S)n1CCN1CCC(=C(c2ccc(F)cc2)c2ccc(F)cc2)CC1 | 89% |
| CC(C)n1cnc2c(NCc3ccccc3)nc(NCCCO)nc21 | 103% |
| Cc1nc2cc3nc(-c4cccs4)cnc3cc2n1C | 105% |
| COc1cc2ncnc(Nc3ccc(O)c(Br)c3)c2cc1OC | 84% |
| CCOc1cc2ncnc(Nc3cccc(Br)c3)c2cc1OCC | 85% |
| Cn1cc(/C=C2\C(=O)Nc3ccc(S(N)(=O)=O)cc32)c2ccccc21 | 9% |
| COc1ccc(CNc2nc(N(CCO)CCO)nc3c2ncn3C(C)C)cc1 | 86% |
| O=c1cc(-c2cccc3c2Sc2ccccc2S3)oc(N2CCOCC2)c1 | 83% |
| O=C(Nc1cccc(Nc2nccc(Nc3cccc(C(F)(F)F)c3)n2)c1)C1CC1 | 59% |

| Structure (SMILES) | residual activity |
| --- | --- |
| CCN(CC)CCCCN1c2ccccc2Oc2ccc(Cl)cc21 | 102% |
| Nc1cccc(-c2cc3c(Oc4cccc(O)c4)ncnc3[nH]2)c1 | 10% |
| COc1ccc(OC)c2c(=S)c3ccccc3[nH]c12 | 92% |
| COc1cccc(-c2cc(=O)c3ccccc3o2)c1N | 101% |
| CNc1cc2c(Nc3cccc(Br)c3)ncnc2cn1 | 90% |
| CC(C)n1cnc2/c(=N/c3cccc(Cl)c3)nc(NCCO)[nH]c21 | 47% |
| CN(C)c1ccc(/C=C2\C(=O)Nc3ccccc32)cc1 | 82% |
| N#C/C(=C(\N)Sc1ccc(N)cc1)c1ccccc1C(F)(F)F | 79% |
| O=C1Nc2cc(Br)ccc2/C1=C1/Nc2ccccc2/C1=N\O | 45% |
| Ic1cccc(CSc2nnc(-c3ccncc3)o2)c1 | 100% |
| O=C1NC(=O)c2cc(Nc3ccc(F)cc3)c(Nc3ccc(F)cc3)cc21 | 86% |
| O=C1c2ccccc2-[n+]2ccc3c([nH]c4ccccc43)c21 | 90% |
| COc1ccc(S(=O)(=O)N(CCO)c2ccccc2CN(C)C/C=C/c2ccc(Cl)cc2)cc1 | 91% |
| O=C1NC(=O)/C(=C\c2ccc3nccnc3c2)S1 | 94% |
| Oc1ccc(Nc2nc(-c3ccc(Cl)cc3)cs2)cc1 | 100% |
| O=C1NC(=O)c2c1c1c3ccccc3[nH]c1c1[nH]c3cc(Br)ccc3c21 | 86% |
| Oc1c2ccccc2c2c3c(cccc13)N=N2 | 51% |
